The record followed here is ChEMBL document CHEMBL2218924, “A broad activity screen in support of a chemogenomic map for kinase signalling research and drug discovery” (Biochem J, 2013).

Structures are written as SMILES.

The target in one test is Ribosomal protein S6 kinase beta-1 (Homo sapiens) (UniProt P23443). Particulars: at 1 µM.
Ribosomal protein S6 kinase beta-1 (Homo sapiens), sequence (P23443 whole entry, looked up): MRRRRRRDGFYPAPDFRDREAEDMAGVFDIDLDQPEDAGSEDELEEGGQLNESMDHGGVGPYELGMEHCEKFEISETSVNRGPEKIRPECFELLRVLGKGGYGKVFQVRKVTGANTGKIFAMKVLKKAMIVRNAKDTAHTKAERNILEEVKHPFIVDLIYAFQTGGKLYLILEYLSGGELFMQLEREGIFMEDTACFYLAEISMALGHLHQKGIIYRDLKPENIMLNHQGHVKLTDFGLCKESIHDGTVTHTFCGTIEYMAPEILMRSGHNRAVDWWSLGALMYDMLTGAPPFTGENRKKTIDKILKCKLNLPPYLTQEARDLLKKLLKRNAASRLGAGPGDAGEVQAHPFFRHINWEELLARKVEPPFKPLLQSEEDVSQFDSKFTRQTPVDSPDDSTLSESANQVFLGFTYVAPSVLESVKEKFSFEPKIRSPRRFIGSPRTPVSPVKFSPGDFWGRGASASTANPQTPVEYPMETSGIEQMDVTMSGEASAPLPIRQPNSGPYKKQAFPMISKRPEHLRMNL
Regarding `COc1cc2ncnc(Nc3cccc(Cl)c3)c2cc1OC`, the residual activity came to 82%.

On to `N#Cc1c(NC(=O)c2cccc3ccccc23)sc2c1CCCC2`, for which the residual activity came out at 91%.

For `COc1cc2c(cc1OC)-c1n[nH]c(Nc3cccc(F)c3)c1C2`, the residual activity was 63%.

For the molecule `O=C1Cc2c([nH]c3ccc(Br)cc23)-c2ccccc2N1`, the residual activity came out at 66%.

As for `Cn1c2ccccc2c2c3c(c4c5ccccc5n(CCC#N)c4c21)CNC3=O`, the residual activity is 1%.

Consider `O=C1NC(=O)C(c2cn(CCCO)c3ncccc23)=C1c1cnccn1`, for which the residual activity came to 91%.

Consider `O=C(c1ccccc1)c1ccc(N2CCOCC2)cc1O`, for which the residual activity was 77%.

On to `CC(C)(C)n1nc(Cc2cccc3ccccc23)c2c(N)ncnc21`, for which the residual activity was 118%.

Consider `Oc1cccc(-c2nc(N3CCOCC3)c3oc4ncccc4c3n2)c1`, for which the residual activity stood at 68%.

On to `O=C1Cc2c([nH]c3ccc([N+](=O)[O-])cc23)-c2ccccc2N1`, for which the residual activity was 106%.

For `O=c1cc(N2CCOCC2)oc2c1ccc1ccccc12`, the residual activity turned out to be 74%.

In the case of `O=C1Nc2ccccc2/C1=C\c1c(Cl)[nH]c2ccccc12`, the residual activity is 87%.

Take `Nc1ncnc2c1c(-c1ccc(Oc3ccccc3)cc1)cn2C1CCCC1`: the residual activity was 67%.

For `COc1cc2nccc(Oc3ccc(NC(=O)Nc4cc(C)on4)c(Cl)c3)c2cc1OC`, the residual activity is 76%.

With `Cn1sc(=O)n(Cc2ccccc2)c1=O`, the residual activity is 67%.

`CCCC(=O)Oc1ccc2[nH]c(C(=O)c3cc4ccccc4[nH]3)cc2c1`: the residual activity is 104%.

As to `O=C1NC(=O)c2c1c1c3ccccc3[nH]c1n1cncc21`, the residual activity was determined as 68%.

Regarding `Nc1ncnc2[nH]nc(Nc3ccc(F)cc3)c12`, the residual activity stood at 91%.

For `O=C1NC(=O)C(c2c[nH]c3ccccc23)=C1c1c[nH]c2ccccc12`, the residual activity is 48%.

Consider `Nc1n[nH]c2nc3ccccc3nc12`, for which the residual activity stood at 78%.

Turning to `NC(=O)Nc1sc(-c2ccc(F)cc2)cc1C(N)=O`, the residual activity is 78%.

Take `O=C(NC(NC(=S)Nc1ccc(F)c([N+](=O)[O-])c1)C(Cl)(Cl)Cl)C(c1ccccc1)c1ccccc1` (centres undefined): the residual activity amounted to 141%.

In the case of `O=C1Nc2ccc(Cl)cc2/C1=C/c1cc(Cl)c(O)c(Cl)c1`, the residual activity was 60%.

In the case of `COc1ccc(Cl)cc1NC(=O)Nc1cc(C)nc2ccccc12`, the residual activity was determined as 97%.

As for `COc1ccc2c(c1)c(C1=C(c3c[nH]c4ccccc34)C(=O)NC1=O)cn2CCCN(C)C`, the residual activity worked out at 22%.

As for `Nc1ncnc2c1cnn2-c1ccccc1`, the residual activity is 84%.

For the molecule `O=C(c1cc2cc(O)ccc2[nH]1)c1cc2cc(O)ccc2[nH]1`, the residual activity stood at 73%.

For `COc1cc2nccc(Oc3ccc(NC(=S)NC(=O)c4ccccc4C)cc3)c2cc1OC`, the residual activity was determined as 66%.

As for `O=c1cc(N2CCNCC2)oc2c(-c3ccccc3)cccc12`, the residual activity came to 69%.

In the case of `CC(C)c1nn(-c2c(Cl)cccc2Cl)c2nc(Cc3ccc(OCCO)cc3)[nH]c(=O)c12`, the residual activity is 81%.

On to `O=C(O)/C=C/c1cc(Br)c(Br)c(Br)c1Br`, for which the residual activity amounted to 84%.

In the case of `N#C/C(=C1/Nc2ccccc2S1)c1ccnc(NCCc2cccnc2)n1`, the residual activity was 72%.

For another test the target is unchanged. Particulars: at 10 µM.
With `COc1cc2ncnc(Nc3cccc(Cl)c3)c2cc1OC`, the residual activity is 59%.

On to `N#Cc1c(NC(=O)c2cccc3ccccc23)sc2c1CCCC2`, for which the residual activity is 68%.

For `COc1cc2c(cc1OC)-c1n[nH]c(Nc3cccc(F)c3)c1C2`, the residual activity came to 79%.

As for `O=C1Cc2c([nH]c3ccc(Br)cc23)-c2ccccc2N1`, the residual activity came out at 53%.

Turning to `Cn1c2ccccc2c2c3c(c4c5ccccc5n(CCC#N)c4c21)CNC3=O`, the residual activity came to 4%.

Take `O=C1NC(=O)C(c2cn(CCCO)c3ncccc23)=C1c1cnccn1`: the residual activity was determined as 76%.

`O=C(c1ccccc1)c1ccc(N2CCOCC2)cc1O`: the residual activity is 53%.

`CC(C)(C)n1nc(Cc2cccc3ccccc23)c2c(N)ncnc21`: the residual activity came out at 96%.

For the molecule `Oc1cccc(-c2nc(N3CCOCC3)c3oc4ncccc4c3n2)c1`, the residual activity came out at 84%.

With `O=C1Cc2c([nH]c3ccc([N+](=O)[O-])cc23)-c2ccccc2N1`, the residual activity is 103%.

Turning to `O=c1cc(N2CCOCC2)oc2c1ccc1ccccc12`, the residual activity is 41%.

As for `O=C1Nc2ccccc2/C1=C\c1c(Cl)[nH]c2ccccc12`, the residual activity was determined as 54%.

On to `Nc1ncnc2c1c(-c1ccc(Oc3ccccc3)cc1)cn2C1CCCC1`, for which the residual activity turned out to be 45%.

On to `COc1cc2nccc(Oc3ccc(NC(=O)Nc4cc(C)on4)c(Cl)c3)c2cc1OC`, for which the residual activity was determined as 53%.

Regarding `Cn1sc(=O)n(Cc2ccccc2)c1=O`, the residual activity was 57%.

`CCCC(=O)Oc1ccc2[nH]c(C(=O)c3cc4ccccc4[nH]3)cc2c1`: the residual activity was 91%.

With `O=C1NC(=O)c2c1c1c3ccccc3[nH]c1n1cncc21`, the residual activity stood at 28%.

In the case of `Nc1ncnc2[nH]nc(Nc3ccc(F)cc3)c12`, the residual activity turned out to be 61%.

Take `O=C1NC(=O)C(c2c[nH]c3ccccc23)=C1c1c[nH]c2ccccc12`: the residual activity was 5%.

For the molecule `Nc1n[nH]c2nc3ccccc3nc12`, the residual activity amounted to 47%.

In the case of `NC(=O)Nc1sc(-c2ccc(F)cc2)cc1C(N)=O`, the residual activity was 39%.

With `O=C(NC(NC(=S)Nc1ccc(F)c([N+](=O)[O-])c1)C(Cl)(Cl)Cl)C(c1ccccc1)c1ccccc1` (centres undefined), the residual activity worked out at 99%.

Take `O=C1Nc2ccc(Cl)cc2/C1=C/c1cc(Cl)c(O)c(Cl)c1`: the residual activity stood at 40%.

In the case of `COc1ccc(Cl)cc1NC(=O)Nc1cc(C)nc2ccccc12`, the residual activity came out at 62%.

In the case of `COc1ccc2c(c1)c(C1=C(c3c[nH]c4ccccc34)C(=O)NC1=O)cn2CCCN(C)C`, the residual activity amounted to 2%.

As to `Nc1ncnc2c1cnn2-c1ccccc1`, the residual activity worked out at 63%.

Take `O=C(c1cc2cc(O)ccc2[nH]1)c1cc2cc(O)ccc2[nH]1`: the residual activity worked out at 18%.

On to `COc1cc2nccc(Oc3ccc(NC(=S)NC(=O)c4ccccc4C)cc3)c2cc1OC`, for which the residual activity was found to be 61%.

As to `O=c1cc(N2CCNCC2)oc2c(-c3ccccc3)cccc12`, the residual activity stood at 65%.

On to `CC(C)c1nn(-c2c(Cl)cccc2Cl)c2nc(Cc3ccc(OCCO)cc3)[nH]c(=O)c12`, for which the residual activity came out at 59%.

For the molecule `O=C(O)/C=C/c1cc(Br)c(Br)c(Br)c1Br`, the residual activity stood at 70%.

With `N#C/C(=C1/Nc2ccccc2S1)c1ccnc(NCCc2cccnc2)n1`, the residual activity turned out to be 39%.
